From the antibiotic and cytotoxicity screens of Wong et al. (2023)
About 3,300 (8.5%) of roughly 39,000 compounds were called active. Shown is part of a subset that was picked to be rich in actives.

tested on: HepG2; experiment: cytotoxicity call (relative viability < 0.9); conditions: 10 µM

Structure (SMILES) | cytotoxicity call
C[C@H](CO)N1C[C@H](C)[C@@H](CN(C)C(=O)Nc2ccccc2)Oc2ccc(NC(=O)CCN3CCOCC3)cc2CC1=O | inactive
C[C@@H]1CCCCO[C@@H](CN(C)S(=O)(=O)c2ccc(F)cc2)[C@H](C)CN([C@@H](C)CO)C(=O)c2cc(NS(=O)(=O)c3ccc(Cl)cc3)ccc2O1 | inactive
CNCCC(Oc1ccc(C(F)(F)F)cc1)c1ccccc1.Cl (stereo not given) | active
C[C@H](CO)N1C[C@H](C)[C@H](CN(C)Cc2ccc(C(F)(F)F)cc2)OCCCC[C@H](C)Oc2ccc(NC(=O)Nc3ccc(F)cc3)cc2C1=O | active
C[C@H](CO)N1C[C@H](C)[C@@H](CN(C)Cc2ccc(C(=O)Nc3ccccc3N)cc2)Oc2ccc(NC(=O)Nc3ccc(F)cc3)cc2CC1=O | inactive
COc1ccc(NC(=O)N[C@H]2CC[C@@H](CCNC(=O)CN3CCOCC3)O[C@@H]2CO)cc1 | inactive
Cc1ncc([N+](=O)[O-])n1CCO | inactive
Cc1noc(C)c1S(=O)(=O)N(C)C[C@H]1Oc2ccc(NC(=O)Nc3ccccc3)cc2CC(=O)N([C@H](C)CO)C[C@@H]1C | inactive
COc1cccc2c1C(=O)c1c(O)c3c(c(O)c1C2=O)CC(O)(C(=O)CO)CC3OC1CC(N)C(O)C(C)O1.Cl (stereo not given) | active
COc1ccc(S(=O)(=O)N2C[C@@H](O)COC[C@H]3O[C@@H](CC(=O)NCc4ccc(Cl)c(Cl)c4)CC[C@@H]32)cc1 | active
CC(C)Cc1ccc([C@@H](C)c2nc(-c3cccs3)no2)cc1 | inactive
CCCCOc1ccc(OCCCN2CCOCC2)cc1.Cl | inactive
COc1ccc(S(=O)(=O)N(C)C[C@H]2Oc3cc(-c4ccccc4OC)ccc3S(=O)(=O)N([C@H](C)CO)C[C@@H]2C)cc1 | inactive
CN(C)CC(=O)N[C@H]1CC[C@H](CCNS(=O)(=O)c2ccccc2)O[C@H]1CO | inactive
CC(C)NC(=O)N(C)C[C@H]1Oc2ccc(NS(=O)(=O)c3ccccc3)cc2C(=O)N([C@@H](C)CO)C[C@H]1C | inactive
CC1(C)SC2C(NC(=O)C(C(=O)[O-])c3ccccc3)C(=O)N2C1C(=O)[O-].[Na+].[Na+] (stereo not given) | inactive
C[C@@H]1CCCCO[C@@H](CN(C)S(=O)(=O)c2ccc(Cl)cc2)[C@@H](C)CN([C@@H](C)CO)C(=O)c2cc(NC(=O)CCC(F)(F)F)ccc2O1 | inactive
N[C@H](CO)COCc1ccccc1 | inactive
CCS(=O)(=O)N1CC[C@]2(CC1)CN([C@H](CO)c1[nH]c3cc(ccc3c12)OC)C(=O)c1ccc(cc1)F | inactive

Structure (SMILES) | cytotoxicity call
C[C@@H]1CCCCO[C@H](CN(C)S(=O)(=O)c2cccs2)[C@@H](C)CN([C@H](C)CO)C(=O)c2cc(NS(=O)(=O)c3ccc(Cl)cc3)ccc2O1 | inactive
C[C@H]1CN([C@@H](C)CO)S(=O)(=O)c2ccc(C#Cc3ccc(F)cc3)cc2O[C@@H]1CN(C)C(=O)CN(C)C | inactive
COc1ccc(NC(=O)N(C)C[C@@H]2OCCCC[C@H](C)Oc3ccc(NS(=O)(=O)c4ccccc4)cc3C(=O)N([C@H](C)CO)C[C@H]2C)cc1 | inactive
CC(C)NC(=O)Nc1ccc2c(c1)CC(=O)N([C@@H](C)CO)C[C@H](C)[C@H](CN(C)Cc1ccc(Oc3ccccc3)cc1)O2 | inactive
CC[C@@H](Sc1n[nH]c(=O)[nH]c1=O)C(=O)O | inactive
O=C(C[C@H]1CC[C@@H]2[C@H](COC[C@H](O)CN2C(=O)Nc2ccc(Cl)c(Cl)c2)O1)NCc1ccncc1 | inactive
C[C@@H]1CN([C@@H](C)CO)C(=O)c2cc(NS(=O)(=O)c3ccc(Cl)cc3)ccc2O[C@@H](C)CCCCO[C@@H]1CN(C)Cc1ccncc1 | inactive
C[C@H]1CN([C@@H](C)CO)C(=O)c2cccc(NC(=O)NC3CCCCC3)c2O[C@H]1CN(C)C(=O)Nc1ccc(C(F)(F)F)cc1 | active
Cc1noc(C)c1NC(=O)Nc1cccc2c1O[C@@H](CN(C)Cc1ccc(C(F)(F)F)cc1)[C@@H](C)CN([C@H](C)CO)C2=O | inactive
CC(C)NC(=O)[C@H]1CC[C@@H](n2c(NC(=O)c3ccc(F)cc3)nc3ccc(CN4CCC(C(C)(C)O)CC4)cc32)CC1 | active
COc1ccc(NC(=O)N(C)C[C@@H]2OCCCC[C@@H](C)Oc3ccc(NC(=O)NC(C)C)cc3C(=O)N([C@@H](C)CO)C[C@H]2C)cc1 | inactive
CC(C)(C)NC(=O)[C@@H]1CN(Cc2cccnc2)CCN1C[C@@H](O)C[C@@H](Cc1ccccc1)C(=O)N[C@@H]1c2ccccc2C[C@@H]1O | inactive
CC(C)NC(=O)Nc1cccc2c1O[C@@H](CN(C)S(=O)(=O)c1ccc(Cl)cc1)[C@@H](C)CN([C@H](C)CO)C2=O | inactive
C[C@H](CO)N1C[C@H](C)[C@H](CN(C)S(=O)(=O)c2cccc(F)c2)Oc2ncc(C#CC3CCCC3)cc2C1=O | inactive
O=c1cc(-c2cccc(O)c2)oc2ccc(O)cc12 | inactive
C[C@H](CO)N1C[C@H](C)[C@H](CN(C)C(=O)Nc2ccccc2C(F)(F)F)OCc2ccccc2-c2c(n(C)c3ccccc23)C1=O | inactive
Cc1ccc(S(=O)(=O)N(C)C[C@H]2OCCCC[C@H](C)Oc3ccc(NC(=O)C4CCCCC4)cc3C(=O)N([C@@H](C)CO)C[C@@H]2C)cc1 | active
CO[C@H]1CCCNC1 | inactive
CC(=O)O.N=C(N)NN=Cc1c(Cl)cccc1Cl | inactive
